TRPM1 prom inh = reduces MITF-dependent TRPM1 promoter luciferase signal; 0.83% of 330,000 active; inhibition, % at 12.5 µM; SK-MEL-5 TRPM1 promoter luciferase, 24 h; AID 488899;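 active = mean inhibition across replicates of 60% or more, whatever share of single replicates reaches that level; inconclusive = some that reach 60%, reason not given; inactive = mean inhibition across replicates below 60%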
Shn3 inh set2 = inhibitors of Schnurri-3 3'UTR reporter in osteoblasts. inhibition, % at 12.5 µM. AID 588674. Clone20 osteoblast Shn3 3'UTR firefly luciferase, 24 h. 0.52% of 360,000 active;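 active = mean inhibition of at least 75% with every replicate also reaching 75%; inconclusive = mean inhibition at least 75% but some replicate below; inactive = mean inhibition below 75%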;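 note: 0% = median of neutral control wells and 100% = pilot-screen positive control compound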
PAX8 inh HTS = PAX8 transcriptional activity inhibition; inhibition, % at 12.6 µM; RMG-I TPO-luciferase reporter, SteadyGlo, 24 h; 1.2% of 360,000 active;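 active = mean replicate inhibition at least 60% with every replicate also reaching 60%; inconclusive = only one of the two criteria is met; inactive = mean below 60% and not all replicates reaching 60%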;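 note: luciferase light reporting Pax8 driven TPO promoter activity; plate controls were median of neutral control wells for no effect and mitoxantrone controls for full effect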
LMP1 NFkB inh = inhibitors of Epstein-Barr LMP1-induced NF-kappaB reporter. LMP1-induced NF-kappaB luciferase reporter cells, luminescence. inhibition, % at 12.5 µM. 0.69% of 350,000 active. AID 504558; in the data active = inhibition above about 41%; inconclusive = no clear call, values can overlap the other calls;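 note: 0% = neutral control wells and 100% = reference inhibitor control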
aSyn UTR inh = 5' untranslated region of α-synuclein, MLPCN primary screen; alpha-synuclein 5'UTR reporter, inhibitor activity; inhibition, % (tested at 7.5 µM); 0.82% of 300,000 active; AID 1813; in the data active = inhibition above about 60%; inconclusive = no clear call, values can overlap the other calls;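 note: H4 neuroglioblastoma cells stably carrying SNCA 5'UTR luciferase fusion; 0% = DMSO wells and 100% = positive control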
* = called active by the depositor; ? = inconclusive; . = no result shown. This is a sample that favours compounds with a hit; in the whole collection about 2.1% have one here.

SMILES	TRPM1 prom inh	Shn3 inh set2	PAX8 inh HTS	LMP1 NFkB inh	aSyn UTR inh
CC(=O)O[C@H]1[C@@H](O)[C@H](O)[C@H](Oc2c(O)c(C)c3c4c2[C@@H](C)CC[C@@H]4[C@@H](C)C[C@H]3C=C(C)C)O[C@H]1C	14	-2	64*	1	.
C[C@H]1CN([C@@H](C)CO)C(=O)Cc2cc(NC(=O)Nc3ccc4c(c3)OCO4)ccc2O[C@H]1CN(C)Cc1ccncc1	.	.	3	.	.
COc1cc(C(=O)N/N=C(\C)c2ccccn2)cc(OC)c1OC	39	-3	-2	13	109*
COC(=O)[C@]12C[C@H](CC(=O)NCc3ccc(OC)c(OC)c3)C(=O)N(Cc3ccc4c(c3)OCO4)C1=C[C@H](C(C)(C)C)O[C@@H]2C	.	.	79*	.	.
COc1cc(/C=C/c2ccc3c(Br)cc(Br)c(O)c3n2)ccc1O	18	38	73*	16	65*
CCCCCCCCN1C(=O)[C@@H](CC(=O)N2CCN(C(=O)c3ccco3)CC2)C[C@@]2(C(=O)OC)C1=C[C@H](C(C)(C)C)O[C@@H]2C	.	.	84*	.	.
C[C@@H]1CCCCO[C@@H](CN(C)C(=O)c2ccncc2)[C@@H](C)CN([C@H](C)CO)C(=O)c2cc(NC(=O)CCC(F)(F)F)ccc2O1	.	.	2	.	.
O=[N+]([O-])c1ccc(-n2nnnc2-c2ccccc2)c([N+](=O)[O-])c1	98*	17	35	-13	-2
COc1ccc(C2C(C#N)=C(C)NC3=C2C(=O)c2ccccc23)cc1 (configuration not stated)	-3	15	.	4	8
CN(C)C(CNC(=O)c1cccc(S(=O)(=O)Nc2ccccc2Cl)c1)c1ccco1 (configuration not stated)	0	7	15	7	.
COc1ccccc1-c1c(-c2ccc(O)cc2O)n[nH]c1C(F)(F)F	13	91*	14	19	-24
CCC(=O)Nc1cccc(C(=O)/C=C/c2ccc(F)cc2)c1	62*	1	?	-8	-53
O=S(=O)(Nc1cccnc1Cl)c1ccc(F)cc1	-6	2	-4	-2	14
COc1ccc(/C=C/C(=O)OCC(=O)NCc2ccco2)cc1OC	-1	3	-5	56*	12
Cc1cc(C(=O)COC(=O)c2ccc[nH]c2=O)c(C)n1-c1ccccc1	-26	16	-35	47*	-1
C[C@H]1CCCCO[C@@H](CN(C)Cc2ccccc2)[C@@H](C)CN([C@@H](C)CO)C(=O)c2cc(NS(=O)(=O)c3ccc(Cl)cc3)ccc2O1	.	.	75*	.	.
O=C(Nc1ccccc1)N1CCc2scc[n+]2-c2ccccc21	-7	9	112*	5	5
Fc1ccc(-c2nnc(-n3nnc4ccccc43)c3ccccc23)cc1	-10	-3	-6	53*	5
COc1ccc(CCNC(=O)c2cc(C(=O)c3cc(Cl)ccc3O)cn(CCc3ccc(OC)cc3)c2=O)cc1	8	21	80*	-4	8
C[C@@H]1CN([C@H](C)CO)S(=O)(=O)c2ccc(C#Cc3ccc(F)cc3)cc2O[C@@H]1CN(C)C(=O)NC1CCCCC1	.	.	58	.	.
C[C@@H]1CCCCO[C@H](CN(C)C(=O)C2CCCCC2)[C@@H](C)CN([C@H](C)CO)C(=O)c2cc(NS(=O)(=O)c3ccc(Cl)cc3)ccc2O1	.	.	-2	.	.
COc1ccc(N2CCN(CCCNC(=O)CCCn3c(=O)[nH]c4ccsc4c3=O)CC2)cc1	-1	-12	.	-3	7
O=C(Nc1ccccc1N1CCCCC1)c1ccc([N+](=O)[O-])o1	27	-11	48	0	.
CC(C)N1C(=O)CCC1C(=O)N1CCN(c2ccc(F)cc2)CC1 (configuration not stated)	-1	-1	-12	1	7
COCC(=O)Nc1ccc2c(c1)[C@@H]1C[C@@H](CC(=O)NCc3cccnc3)O[C@H](CO)[C@@H]1O2	.	.	-1	.	.
SMILES	TRPM1 prom inh	Shn3 inh set2	PAX8 inh HTS	LMP1 NFkB inh	aSyn UTR inh
CSc1ncccc1C(=O)OCC(=O)c1ccc2c(c1)NC(=O)CO2	2	-2	3	-6	-15
CC(=O)N1CCN(c2ccc(NC(=O)c3ccc(Br)o3)cc2Cl)CC1	16	.	-14	-7	-51
COc1ccc2cc(CN(CC3CCCO3)C(=O)Nc3ccccc3OC)c(=O)[nH]c2c1 (configuration not stated)	29	8	34	49*	66*
O=C(Nc1ccc(Cl)cc1)Nc1cccc(C(=O)O)c1	80*	15	86*	62*	42
C[C@@H]1CN([C@@H](C)CO)S(=O)(=O)c2ccc(-c3ccc(C#N)cc3)cc2O[C@@H]1CN(C)Cc1cccc(F)c1	.	.	63*	.	.
CCCC/C=C1/CCC(CN(C)C)C1=O (configuration not stated)	75*	1	.	-2	.
COc1ccc(S(=O)(=O)Nc2ccc3c(c2)C(=O)N([C@H](C)CO)C[C@@H](C)[C@H](CN(C)S(=O)(=O)c2ccc(F)cc2)OCCCC[C@H](C)O3)cc1	.	.	79*	.	.
C=CCn1c(C)cc(C(=O)Cn2ncc(Cl)c(Cl)c2=O)c1C	67*	64	30	-47	16
COc1ccc(-c2cnc(NCc3cc4c(cc3[N+](=O)[O-])OCO4)n2C)cc1	2	17	-14	66*	7
CCN1C(=O)CC2CCCC1C2 (configuration not stated)	1	95*	7	-2	.
C=CCn1c(SCC(=O)c2[nH]c(C)c(C(=O)OC)c2C)nc2scc(-c3ccc(OC)c(OC)c3)c2c1=O	105*	84	7	3	?
COc1cc2c(c(OC)c1OC)CC(=O)N(C)CC2	-10	-6	.	8	-4
COc1ccc(-c2cc(C(=O)N3CCOCC3)no2)cc1	10	-6	15	29	73*
C=CCn1c(COc2cccc3ccc(C)nc23)nnc1SCC(=O)OC	5	6	.	-15	20
COc1ccc(N2CCN(CCNC(=O)CCCn3c(=O)[nH]c4cc(Cl)ccc4c3=O)CC2)cc1	11	-2	.	81*	16
COc1cc(/C=N/NC(=O)c2cc(C34CC5CC(CC(C5)C3)C4)[nH]n2)ccc1O	-3	6	.	81*	14
Cc1ccc(S(=O)(=O)N(C)C[C@H]2OCCCC[C@@H](C)Oc3ccc(NC(=O)Nc4ccc(F)cc4)cc3C(=O)N([C@@H](C)CO)C[C@@H]2C)cc1	.	.	45	.	.
O=C(Cc1ccccc1)Nc1ccccc1C(=O)N1CCCCC1	-3	0	10	-1	-8
CCC(=O)NC(c1ccc(C)cc1)c1cc([N+](=O)[O-])c2cccnc2c1O (configuration not stated)	6	8	12	17	64*

Bioassay records as filed in PubChem.
